Reference: paper PMC5540273 (PLoS ONE, 2017)

Assays:
Settings in all cases: concentration: 1 μM, replicates: in singlicate; n = 1
RIPK2 = tested on: RIPK2
RIPK4 = tested on: RIPK4
RIPK5 = tested on: RIPK5
ROCK1 = tested on: ROCK1
ROCK2 = tested on: ROCK2
ROS1 = tested on: ROS1
[1] = tested on: RPS6KA4(Kin.Dom.1-N-terminal)
[2] = tested on: RPS6KA4(Kin.Dom.2-C-terminal)
[3] = tested on: RPS6KA5(Kin.Dom.1-N-terminal)
[4] = tested on: RPS6KA5(Kin.Dom.2-C-terminal)
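Further: KINOMEscan kinase panel screen.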

Row | Structure (SMILES) | %Inh (RIPK2) [%] | %Inh (RIPK4) [%] | %Inh (RIPK5) [%] | %Inh (ROCK1) [%] | %Inh (ROCK2) [%] | %Inh (ROS1) [%] | %Inh [1] [%] | %Inh [2] [%] | %Inh [3] [%] | %Inh [4] [%]
1 | O=C(NCCNc1ccnc(Nc2ccc(F)cc2)n1)Nc1ccc2c(c1)OCO2 [GSK1379882] | 0 | 11 | 0 | 0 | 0 | 0 | 0 | 0 | 9 | 10
2 | FC(F)(F)c1ccc(-c2ncn(CCCN3CCOCC3)c2-c2ccncc2)cc1 [SB-217780] | 0 | 61 | 0 | 27 | 0 | 0 | 1 | 11 | 0 | 0
3 | Nc1n[nH]c2ncc(-c3ccccc3)cc12 [SB-517081] | 18 | 19 | 5 | 14 | 2 | 0 | 7 | 0 | 41 | 25
4 | Cc1cccc(-c2nc(Nc3ccc4c(cnn4C)c3)c3ccccc3n2)n1 [GW876731] | 0 | 10 | 0 | 41 | 0 | 12 | 12 | 0 | 0 | 0
